Test results published in PubChem BioAssay (EPA / NIEHS).
Where “and” joins values, the source holds several entries; their conditions need not be identical. Equal entries are not always repeated. Records with an inconclusive call do not appear. Calls of active or inactive are those of the source. How the source made its calls: active means hit-call score of the fitted dose curve at least 0.9, where 1 is the maximum; inconclusive means response in the unintended direction; inactive means score below 0.9.

molecular target: human Adrenergic, Alpha 2c Receptor (Adra2C), ADRA2C (gene 152) (UniProt P18825); experiment: NVS_GPCR_hAdra2C: NovaScreen (NVS) G Protein-Coupled Receptor Assay for human Adrenergic, Alpha 2c Receptor (Adra2C) (AID 2283259)
Sequence (P18825 whole entry, looked up): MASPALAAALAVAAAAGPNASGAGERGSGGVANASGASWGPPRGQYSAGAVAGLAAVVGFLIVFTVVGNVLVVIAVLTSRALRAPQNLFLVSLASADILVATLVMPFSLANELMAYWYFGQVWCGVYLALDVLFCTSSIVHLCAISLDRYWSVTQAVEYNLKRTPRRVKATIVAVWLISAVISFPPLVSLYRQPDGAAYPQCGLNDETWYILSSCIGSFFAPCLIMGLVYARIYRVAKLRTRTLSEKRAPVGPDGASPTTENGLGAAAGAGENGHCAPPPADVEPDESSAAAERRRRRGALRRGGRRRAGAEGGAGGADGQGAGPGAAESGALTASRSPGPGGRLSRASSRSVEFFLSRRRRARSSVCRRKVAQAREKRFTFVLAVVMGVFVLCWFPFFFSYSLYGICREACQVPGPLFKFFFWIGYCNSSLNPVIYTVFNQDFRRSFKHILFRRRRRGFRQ
Method: NVS_GPCR_hAdra2C is a biochemical, single-readout assay that uses extracted gene-proteins from SF9 in a cell-free assay. Measurements were taken 1 hour after chemical dosing in a 96-well plate.NVS_GPCR_hAdra2C is one of one assay component(s) measured or calculated from the NVS_GPCR_hAdra2C assay. It is designed to make measurements of radioligand binding, a form of binding reporter, as detected with scintillation counting signals by Filter-based radiodetection technology.Data from the assay component NVS_GPCR_hAdra2C was analyzed into 1 assay endpoint. This assay endpoint, NVS_GPCR_hAdra2C, was analyzed in the positive analysis fitting direction relative to DMSO as the negative control and baseline of activity. Using a type of binding reporter, loss-of-signal activity can be used to understand changes in the binding as they relate to the gene ADRA2C. Furthermore, this assay endpoint can be referred to as a primary readout, because the performed assay has only produced 1 assay endpoint. To generalize the intended target to other relatable targets, this assay endpoint is annotated to the gpcr intended target family, where the subfamily is rhodopsin-like receptor.
Binding assays used specific radioligands (tritiated, iodinated) with non-radioactive competitive displacement ligands in agonist or antagonist protocols (as indicated) and various reference compounds and inhibitors to titrate specific binding to receptors and transporters. Most enzyme assays (CYPs, kinases, phosphatases, proteases, HDACs) used recombinant protein and specific substrates (fluorescence mostly, some colorimetric and radioactive) and inhibitors, followed by a biochemical separation of substrate and product. All assays for the biochemical HTS were initially run in duplicate at a single concentration (10 uM for CYP450 assays and 25 uM for all others). […] Each assay was run with positive and negative controls, and concurrent controls on every plate. The follow-up (secondary) screen tested active chemical-pairs in concentration series, as well as a few additional assays not tested in the primary screen, some selected negative inactives, and several cases re-run in the concentration series for confirmatory purposes.

AC50, active:
COc1cc(C(=O)NC2CCN(C)CC2)ccc1Nc1ncc2c(n1)N(C1CCCC1)CC(F)(F)C(=O)N2C 6.01 µM
O=C1c2ccccc2C(=O)N1CCc1noc(-c2ccc(CN3CCCCCC3)s2)n1 1.08 µM
COc1ccc2cc(S(=O)(=O)N[C@H](CC(=O)N[C@H](Cc3ccc(CN4[C@H](C)CCC[C@@H]4C)cc3)C(=O)N(C)C(C)C)c3ccc4c(c3)OCO4)ccc2c1 5.22 µM
CCCCCCCCOC(=O)c1cc(O)c(O)c(O)c1 11.8 µM
CCN(Cc1cccnc1)C(=O)c1cccc(Cl)c1[C@]1(C)C(=O)N(Cc2ccc(OC)cc2OC)c2ccc(Cl)cc21 2.22 µM
CC/C(=C(/CC)c1ccc(O)cc1)c1ccc(O)cc1 19.2 µM and 25 µM and 5.86 µM
NCc1cccc(C2CCN(C(=O)c3ccc(C#Cc4ccccc4F)o3)CC2)c1 4.51 µM
Cc1cc(F)ccc1-c1cc(N2CC[C@@H](O)[C@H]2CO)ncc1N(C)C(=O)C(C)(C)c1cc(C(F)(F)F)cc(C(F)(F)F)c1 5.39 µM
CCOC(=O)O[C@H](C)OC(=O)c1ccc2c(c1)cc(C(=O)NC1CCN(C(C)C)CC1)n2Cc1cc(-c2ccc(Cl)s2)on1 2.01 µM
Cc1occc1C(=O)Nc1ccc(C(=O)N2CCC(F)(F)/C(=C\C(=O)N3CCC(N4CCCCC4)CC3)c3ccccc32)cc1 1.03 µM
Clc1cc(Cl)c2c(c1)N=C1CCCCCN1C2 5.73 µM
CN(C)c1ccc(C(=C2C=CC(=[N+](C)C)C=C2)c2ccc(N(C)C)cc2)cc1 1.79 µM
CN(C)C(=O)C1(N2CCCCC2)CCN(CC[C@@]2(c3ccc(Cl)c(Cl)c3)CN(C(=O)c3ccccc3)CCO2)CC1 12.1 µM
CCN(CC)C(=O)c1cc(S(=O)(=O)Cc2ccccc2)c(N2CCC(c3ccccc3)CC2)cc1N(CC)CCN(C)C 9.22 µM
